Reference: PubChem BioAssay AID720706 (Broad Institute, 2013)
In all, about 350,000 compounds went through this assay and about 5,500 (1.6%) were called active. The sample holds actives, similar compounds and a random draw of the others, so the mix is not that of the screen.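 The calls were made as follows: active = significant combined selectivity score with lowered wild-type GFP, culture density cut under 30%, mutant RFP and density less affected; inactive = any of these conditions unmet.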

Experiment: GFP drop in mixed WT/humanized-ribosome E. coli culture – GFP/RFP fluorescence, OD600, single point, bacterial rRNA inhibitor project, primary screen (AID 720706)
Settings: E. coli WT GFP vs humanized-ribosome RFP mutants, 24 h; GFP signal change (wild-type ribosome): stronger effect = lower value, DMSO median 0, no signal -100; OD600 change: measured here: OD600 growth, DMSO median 0, no signal -100; RFP signal change: measured here: RFP humanized mutant strains, DMSO median 0, no signal -100, concentration not given here
With CC(C)NC(=O)N1CCCCN2[C@@H](CO)[C@@H](c3ccc(C#C[C@@H](C)O)cc3)[C@@H]2C1 the GFP signal change (wild-type ribosome) was 5.76% (inactive), the OD600 change was 13.1% and the RFP signal change was -1.96%.
In the case of CCN(/N=C/c1ccc(N(C)C)cc1)c1nc2ccccc2[nH]1, the GFP signal change (wild-type ribosome) is reported as -22.8% (active), the OD600 change is reported as -10.9% and the RFP signal change is reported as -2.86%.
In the case of COc1ccccc1NC(=S)N1CCN(C(c2ccccc2)c2ccccc2)CC1, the GFP signal change (wild-type ribosome) is reported as 5.66% (inactive), the OD600 change is reported as 0.74% and the RFP signal change is reported as -6.29%.
With O=C(CSc1nnc(-c2ccco2)n1Cc1ccccc1)NC(=O)NCc1ccco1 the GFP signal change (wild-type ribosome) was -20.4% (active), the OD600 change was -7.72% and the RFP signal change was 1.04%.
For CC1(C(=O)NCc2ccco2)Cc2c(-c3ccc4c(c3)OCO4)ccnc2O1 (stereo unspecified), the GFP signal change (wild-type ribosome) was 10.2% (inactive), the OD600 change was 0.265% and the RFP signal change was -2.19%.
For COc1ccc2c3c(n(C)c2c1)[C@H](CO)N(C(=O)c1ccc(F)cc1)CC31CCN(C(C)=O)CC1, the GFP signal change (wild-type ribosome) was -0.941% (inactive), the OD600 change was 9.11% and the RFP signal change was -3.57%.
For CCOc1ccc(-c2cc(C(=O)N/N=C/c3ccc(O)cc3)c3ccccc3n2)cc1, the GFP signal change (wild-type ribosome) was 12.1% (inactive), the OD600 change was 6.6% and the RFP signal change was 2.19%.
In the case of COC(=O)C1=C(C)N(Cc2ccc(C(F)(F)F)cc2)C(=NCc2ccccc2)NC1c1ccccc1C(F)(F)F (stereo unspecified), the GFP signal change (wild-type ribosome) is reported as -44.7% (inactive), the OD600 change is reported as -75.3% and the RFP signal change is reported as -10.2%.
With Cn1c(CNC(=O)c2ccco2)nnc1SCC(=O)N1CCN(c2ccccc2)CC1 the GFP signal change (wild-type ribosome) was 4.73% (inactive), the OD600 change was 14.2% and the RFP signal change was -0.921%.
In the case of Cc1nn(-c2ccccc2)c(C)c1/C=C/C(=O)OC(C)C(N)=O (stereo unspecified), the GFP signal change (wild-type ribosome) is reported as 0.439% (inactive), the OD600 change is reported as -2.9% and the RFP signal change is reported as -0.31%.
In the case of Cc1ccc(NNC(=O)c2c(F)cccc2Cl)cc1Cl, the GFP signal change (wild-type ribosome) is reported as -32.7% (active), the OD600 change is reported as -2.5% and the RFP signal change is reported as -1.17%.
For COc1ccccc1N1CCN(C(=O)c2cc3c(-c4ccc(Cl)cc4)nn(C)c3s2)CC1, the GFP signal change (wild-type ribosome) was 0.925% (inactive), the OD600 change was 11.2% and the RFP signal change was 2.25%.
With O=C(Nc1ccc(F)cc1)N1CCCC(c2nc3c(nnn3Cc3ccccc3Cl)c(=O)[nH]2)C1 (stereo unspecified) the GFP signal change (wild-type ribosome) was 5.54% (inactive), the OD600 change was 16.4% and the RFP signal change was 5.16%.
With C[C@@H]1CCCCO[C@H](CN(C)S(=O)(=O)c2cccs2)[C@H](C)CN([C@H](C)CO)C(=O)c2cc(NC(=O)c3ccccc3)ccc2O1 the GFP signal change (wild-type ribosome) was 0.541% (inactive), the OD600 change was -5.5% and the RFP signal change was 4.83%.
In the case of COCCNc1nc(Nc2ccccc2Cl)c2sc(-c3ccccc3)cc2n1, the GFP signal change (wild-type ribosome) is reported as -0.73% (inactive), the OD600 change is reported as 28.1% and the RFP signal change is reported as -2.05%.
For COc1ccc(-c2ccc3n(c2=O)C[C@@H]2[C@@H](CO)[C@H](C(=O)Nc4ccccc4)[C@H]3N2C)cc1, the GFP signal change (wild-type ribosome) was -5.3% (inactive), the OD600 change was -0.765% and the RFP signal change was -2.67%.
In the case of C[C@@H]1CN([C@H](C)CO)S(=O)(=O)c2ccc(C3=CCCC3)cc2O[C@H]1CN(C)Cc1ccccc1F, the GFP signal change (wild-type ribosome) is reported as -1.53% (inactive), the OD600 change is reported as 5.49% and the RFP signal change is reported as -3.33%.
In the case of COc1ccc(NC(=O)CN(C)C(=O)c2cc(C3CC3)nn2-c2ccccc2)cc1, the GFP signal change (wild-type ribosome) is reported as -22.4% (active), the OD600 change is reported as -10.8% and the RFP signal change is reported as 5.24%.
For NNC(=O)c1cnn(-c2ccccc2)c1C(F)(F)F, the GFP signal change (wild-type ribosome) was 5.13% (inactive), the OD600 change was 9.29% and the RFP signal change was -0.665%.
With O=C(C1CCCCC1)N1CC(=O)N2[C@H](CO)[C@H](c3ccc(-c4ccccc4F)cc3)[C@H]2C1 the GFP signal change (wild-type ribosome) was -9.7% (inactive), the OD600 change was -39.9% and the RFP signal change was 0.225%.
For CC(C)(C)C(c1nc2ccccc2[nH]1)n1c(Cc2csc3ccccc23)nc2ccccc21 (stereo unspecified), the GFP signal change (wild-type ribosome) was -9.17% (inactive), the OD600 change was -4.49% and the RFP signal change was 9.77%.
For O=C1CN(Cc2ccccc2)C[C@H]2[C@H](c3ccc(-c4ccccc4)cc3)[C@@H](CO)N12, the GFP signal change (wild-type ribosome) was 4.87% (inactive), the OD600 change was -18% and the RFP signal change was 11.1%.
For COc1ccc2c3c([nH]c2c1)[C@H](CO)N(C(=O)CN1CCOCC1)CC31CN(C(C)=O)C1, the GFP signal change (wild-type ribosome) was 3.07% (inactive), the OD600 change was 2.55% and the RFP signal change was 0.589%.
For CCOC(=O)CSC1=C(C#N)C(c2ccco2)C(C(=O)OCc2ccccc2)=C(C)N1 (stereo unspecified), the GFP signal change (wild-type ribosome) was -26.5% (active), the OD600 change was -14.3% and the RFP signal change was -3.21%.
In the case of Cc1c(CCC(=O)O)c(=O)oc2cc3occ(-c4ccccc4)c3cc12, the GFP signal change (wild-type ribosome) is reported as -41.8% (active), the OD600 change is reported as -27.4% and the RFP signal change is reported as -8.24%.
For Cc1ccc(C)c(NC(=O)NNC(=O)c2ccc3ccccc3c2O)c1, the GFP signal change (wild-type ribosome) was 7.08% (inactive), the OD600 change was 7.28% and the RFP signal change was -0.547%.
For CC(C)NC(=O)N(C)C[C@@H]1OCc2ccccc2-c2c(n(C)c3ccccc23)C(=O)N([C@@H](C)CO)C[C@H]1C, the GFP signal change (wild-type ribosome) was 1.88% (inactive), the OD600 change was -5.55% and the RFP signal change was -8.97%.
With CCn1c(SCC(=O)Nc2nccs2)nnc1-c1ccco1 the GFP signal change (wild-type ribosome) was 10.8% (inactive), the OD600 change was 0.14% and the RFP signal change was 0.233%.
For COCc1cn(CC[C@H]2CC[C@H](NC(=O)Cc3cccnc3)[C@H](CO)O2)nn1, the GFP signal change (wild-type ribosome) was -2.43% (inactive), the OD600 change was -1.71% and the RFP signal change was -2.1%.
With COc1ccccc1NC(=O)N[C@H]1CC[C@@H](CC(=O)NCc2ccc(Cl)c(Cl)c2)O[C@H]1CO the GFP signal change (wild-type ribosome) was -9.75% (inactive), the OD600 change was -22.7% and the RFP signal change was 1.88%.
With O=C(CNC(=O)Cc1ccccc1)N=Nc1c(O)[nH]c2ccc(Br)cc12 the GFP signal change (wild-type ribosome) was -1.63% (inactive), the OD600 change was 10% and the RFP signal change was 0.336%.
For CCOC(=O)c1c(CC(C)C)csc1/N=C/C1=C(O)CCCC1=O, the GFP signal change (wild-type ribosome) was -13.2% (inactive), the OD600 change was -8.82% and the RFP signal change was 21.8%.
